Laboratory results from PubChem BioAssay (NCATS).
Records with an inconclusive call do not appear. The source made the active and inactive calls. Unless noted, the call rests on the fitted dose curve; in most records, active means well fitted curve in the direction sought with a large enough effect; inconclusive means small, poorly fitted or top-dose-only effect, or another doubt; inactive means no such curve, though single readings can be large; an effect the other way counts as inactive or inconclusive.

Key:
[1] = molecular target: Cytochrome P450 1A2 (Homo sapiens) (UniProt P05177); experiment: p450-cyp1a2 (AID 410; calls by dose curve; further: potency means the concentration at half of the fitted maximal effect;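 on activity change, negative = inhibition: -100% = full effect of reference inhibitor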)
Sequence of Cytochrome P450 1A2 (Homo sapiens) (P05177 whole entry, looked up): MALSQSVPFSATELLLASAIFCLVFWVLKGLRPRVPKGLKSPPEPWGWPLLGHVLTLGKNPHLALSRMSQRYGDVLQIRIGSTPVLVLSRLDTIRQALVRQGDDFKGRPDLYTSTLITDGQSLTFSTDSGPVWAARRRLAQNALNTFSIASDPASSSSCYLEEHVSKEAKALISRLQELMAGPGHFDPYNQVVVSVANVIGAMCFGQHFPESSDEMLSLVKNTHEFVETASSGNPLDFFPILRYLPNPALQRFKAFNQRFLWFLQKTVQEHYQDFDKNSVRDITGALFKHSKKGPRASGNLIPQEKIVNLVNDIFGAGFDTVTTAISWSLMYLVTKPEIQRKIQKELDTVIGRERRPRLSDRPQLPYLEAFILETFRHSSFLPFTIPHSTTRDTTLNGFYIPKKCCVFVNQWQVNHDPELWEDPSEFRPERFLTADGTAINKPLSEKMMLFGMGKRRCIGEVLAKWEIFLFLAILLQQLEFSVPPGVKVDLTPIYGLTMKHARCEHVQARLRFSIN
Outline: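 Read-out is luminescence from luciferin produced by CYP1A2 demethylation of Luciferin-ME (100uM, at Km). Detection reagent stopped the 60 min NADPH-dependent reaction; signals were normalized to 57 uM furafylline.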

[2] = molecular target: Glucocorticoid receptor (Homo sapiens) (UniProt P04150); experiment: GR-GFP Redistribution (AID 450;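 active means compounds whose dose series gives a full or clear partial fitted curve of increased nuclear translocation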; further: potency means the concentration at half of the fitted maximal effect); conditions: U2OS GR-GFP nuclear translocation, laser cytometry, 2 h
Sequence of Glucocorticoid receptor (Homo sapiens) (P04150 whole entry, looked up, the tested form may be a part): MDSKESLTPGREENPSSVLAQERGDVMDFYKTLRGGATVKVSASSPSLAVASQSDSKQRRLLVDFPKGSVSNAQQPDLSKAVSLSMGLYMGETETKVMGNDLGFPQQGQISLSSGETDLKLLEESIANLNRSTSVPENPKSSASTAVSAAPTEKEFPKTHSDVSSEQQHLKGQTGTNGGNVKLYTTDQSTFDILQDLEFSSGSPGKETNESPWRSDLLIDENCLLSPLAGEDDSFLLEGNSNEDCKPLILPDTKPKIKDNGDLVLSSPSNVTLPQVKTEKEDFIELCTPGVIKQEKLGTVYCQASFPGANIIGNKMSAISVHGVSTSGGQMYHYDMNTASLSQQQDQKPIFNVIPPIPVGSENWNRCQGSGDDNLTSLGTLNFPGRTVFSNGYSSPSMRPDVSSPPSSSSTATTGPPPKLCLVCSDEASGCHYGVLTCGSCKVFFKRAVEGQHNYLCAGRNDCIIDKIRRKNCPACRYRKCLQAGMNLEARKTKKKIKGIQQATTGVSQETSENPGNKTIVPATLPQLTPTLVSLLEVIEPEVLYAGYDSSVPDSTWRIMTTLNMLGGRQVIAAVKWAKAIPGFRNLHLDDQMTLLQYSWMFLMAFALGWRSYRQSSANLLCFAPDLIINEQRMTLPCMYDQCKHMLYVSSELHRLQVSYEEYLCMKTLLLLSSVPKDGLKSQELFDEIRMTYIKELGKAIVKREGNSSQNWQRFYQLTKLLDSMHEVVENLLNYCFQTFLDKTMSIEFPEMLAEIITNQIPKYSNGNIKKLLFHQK

[3] = molecular target: Glucocorticoid receptor (Homo sapiens) (UniProt P04150); experiment: GR-EFC Redistribution (AID 451; calls by dose curve; further: potency means the concentration at half of the fitted maximal effect); conditions: CHO-K1 GR-EFC translocation, beta-gal luminescence, 2 h
Outline: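 CHO-K1 cells stably expressing nuclear-localized β-gal enzyme acceptor and GR fused C-terminally to the enzyme donor fragment; ligand-driven nuclear translocation restores β-gal by complementation. Compounds titrated up to 46 uM final, 2 h at 37 °C; luminescence read.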

[4] = molecular target: Cytochrome P450 3A4 (Homo sapiens) (UniProt P08684); experiment: qHTS Assay for Activators of Cytochrome P450 3A4 (AID 885); further: nearly all actives have a fitted effect of over 65% in size
Sequence of Cytochrome P450 3A4 (Homo sapiens) (P08684 whole entry, looked up): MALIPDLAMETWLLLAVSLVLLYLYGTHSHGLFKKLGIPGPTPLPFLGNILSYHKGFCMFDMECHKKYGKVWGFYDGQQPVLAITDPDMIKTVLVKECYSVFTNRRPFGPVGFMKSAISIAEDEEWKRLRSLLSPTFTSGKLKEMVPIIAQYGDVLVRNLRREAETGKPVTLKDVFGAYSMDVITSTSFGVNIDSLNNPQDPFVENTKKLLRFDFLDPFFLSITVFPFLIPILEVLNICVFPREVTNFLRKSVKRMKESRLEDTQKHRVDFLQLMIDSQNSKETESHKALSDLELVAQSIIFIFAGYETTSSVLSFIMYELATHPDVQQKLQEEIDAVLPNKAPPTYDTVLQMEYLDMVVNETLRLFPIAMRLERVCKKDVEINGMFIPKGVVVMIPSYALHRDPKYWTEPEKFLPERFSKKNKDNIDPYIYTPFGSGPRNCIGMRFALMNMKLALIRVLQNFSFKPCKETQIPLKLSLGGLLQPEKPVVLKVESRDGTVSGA
Outline: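 Activators are scored by enhanced luminescence from CYP3A4 conversion of luciferin-PPXE (25uM, equal to KM) to luciferin, after 60 min at RT with an NADPH-regenerating system.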

[5] = molecular target: Ubiquitin carboxyl-terminal hydrolase 1 (Homo sapiens) (UniProt O94782); experiment: Inhibitors of USP1/UAF1: Pilot qHTS (AID 504865); further: nearly all actives have a fitted effect of over 35% in size; further: potency means the concentration at half of the fitted maximal effect
Sequence of Ubiquitin carboxyl-terminal hydrolase 1 (Homo sapiens) (O94782 whole entry, looked up): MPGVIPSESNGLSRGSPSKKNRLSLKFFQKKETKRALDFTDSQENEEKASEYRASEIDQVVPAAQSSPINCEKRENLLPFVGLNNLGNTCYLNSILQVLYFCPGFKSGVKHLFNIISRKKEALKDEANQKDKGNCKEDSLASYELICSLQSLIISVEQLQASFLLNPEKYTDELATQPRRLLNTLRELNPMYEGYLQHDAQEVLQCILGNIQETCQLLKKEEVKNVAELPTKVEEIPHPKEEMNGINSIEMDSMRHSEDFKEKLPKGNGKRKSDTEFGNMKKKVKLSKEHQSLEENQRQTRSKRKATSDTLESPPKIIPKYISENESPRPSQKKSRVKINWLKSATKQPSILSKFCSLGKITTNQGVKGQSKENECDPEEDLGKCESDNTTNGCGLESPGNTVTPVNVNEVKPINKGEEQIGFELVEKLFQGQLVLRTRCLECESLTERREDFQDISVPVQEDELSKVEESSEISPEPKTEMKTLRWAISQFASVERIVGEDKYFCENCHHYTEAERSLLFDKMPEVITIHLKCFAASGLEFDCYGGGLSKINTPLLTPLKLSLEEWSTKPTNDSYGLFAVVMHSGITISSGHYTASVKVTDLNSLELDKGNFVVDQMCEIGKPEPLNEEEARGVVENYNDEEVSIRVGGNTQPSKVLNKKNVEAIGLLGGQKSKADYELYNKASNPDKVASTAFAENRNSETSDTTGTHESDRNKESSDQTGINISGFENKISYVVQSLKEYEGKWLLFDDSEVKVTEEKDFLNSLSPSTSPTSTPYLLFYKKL
Outline: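 1nM USP1/UAF1 + cpd, 15 min RT; start w/ Ub-Rho 150nM final; kinetic FL 480/540 nm, 6 reads q60 s. Buffer 50mM HEPES pH 7.8, 0.5mM EDTA, 1mM TCEP, 0.01% Tween-20, 0.1 mg/ml BSA.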

[6] = molecular target: DNA dC->dU-editing enzyme APOBEC-3G (Homo sapiens) (UniProt Q9HC16); experiment: qHTS for inhibitors of Vif-A3G interactions: Validation (AID 588379); further: 0% is about no effect
Sequence of DNA dC->dU-editing enzyme APOBEC-3G (Homo sapiens) (Q9HC16 whole entry, looked up): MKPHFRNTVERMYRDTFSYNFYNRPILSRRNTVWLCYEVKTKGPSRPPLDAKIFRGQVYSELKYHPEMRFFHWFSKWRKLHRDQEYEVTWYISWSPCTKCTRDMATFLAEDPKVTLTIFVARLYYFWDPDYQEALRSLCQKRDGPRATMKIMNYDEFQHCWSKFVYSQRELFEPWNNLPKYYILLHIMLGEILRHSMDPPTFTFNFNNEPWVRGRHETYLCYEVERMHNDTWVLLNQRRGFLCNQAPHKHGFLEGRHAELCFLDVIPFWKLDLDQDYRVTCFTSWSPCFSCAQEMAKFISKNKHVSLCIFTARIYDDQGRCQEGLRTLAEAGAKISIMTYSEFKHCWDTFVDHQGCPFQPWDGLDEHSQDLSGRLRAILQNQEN
Outline: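 Yellow fluorescence (Ex 488, Em 500-530) of Vif-coexpressing HeLa A3G-eYFP cells, scanned by Acumen cytometer, reports blocked A3G degradation. Cells plated at 700/well overnight at 37 deg C before compound addition, then a further overnight compound incubation at 37 deg C.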

[7] = system: Zika virus NS2B-NS3 protease; experiment: Primary screen GU AMC qHTS for Zika virus inhibitors (AID 1347154);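 further: 0% = no-inhibitor control and -100% = no-enzyme control; nearly all actives have a fitted effect of over 70% in size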
Outline: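 Unlinked Zika NS2B hydrophilic domain/NS3 protease domain noncovalent complex (25 nM final) in 10 mM Tris-HCl pH 8.0, 0.01% Tween 20, with AMC peptide substrate. Fluorescence (ex 340, em 450 nm) change over 15 min, room temperature; percent inhibition fitted to 4-parameter Hill equation.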

[8] = Primary qHTS for small molecule stabilizers of the endoplasmic reticulum resident proteome: Secreted ER Calcium Modulated Protein (SERCaMP) assay (AID 1508630); further: on the % scale 0 is the no-effect control and ±100 the full control effect
Outline: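 The SH-SY5Y reporter protocol was run at 3 concentrations up to 38.3 uM (primary) or 11 concentrations (follow-up): 16 h compound, 100 nM thapsigargin for 4 h, then extracellular luciferase luminescence.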

[9] = molecular target: Rap guanine nucleotide exchange factor 3 (Homo sapiens) (UniProt O95398); experiment: Confirmatory qHTS for agonist of cAMP-regulated guanine nucleotide exchange factor 3 (EPAC1) (AID 1645881);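 further: EPAC1 catalysed release of BODIPY-GDP from Rap1B seen as fluorescence loss; 100% = effect of cAMP agonist control; nearly all actives have a fitted effect of over 75% in size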
Sequence of Rap guanine nucleotide exchange factor 3 (Homo sapiens) (O95398 whole entry, looked up): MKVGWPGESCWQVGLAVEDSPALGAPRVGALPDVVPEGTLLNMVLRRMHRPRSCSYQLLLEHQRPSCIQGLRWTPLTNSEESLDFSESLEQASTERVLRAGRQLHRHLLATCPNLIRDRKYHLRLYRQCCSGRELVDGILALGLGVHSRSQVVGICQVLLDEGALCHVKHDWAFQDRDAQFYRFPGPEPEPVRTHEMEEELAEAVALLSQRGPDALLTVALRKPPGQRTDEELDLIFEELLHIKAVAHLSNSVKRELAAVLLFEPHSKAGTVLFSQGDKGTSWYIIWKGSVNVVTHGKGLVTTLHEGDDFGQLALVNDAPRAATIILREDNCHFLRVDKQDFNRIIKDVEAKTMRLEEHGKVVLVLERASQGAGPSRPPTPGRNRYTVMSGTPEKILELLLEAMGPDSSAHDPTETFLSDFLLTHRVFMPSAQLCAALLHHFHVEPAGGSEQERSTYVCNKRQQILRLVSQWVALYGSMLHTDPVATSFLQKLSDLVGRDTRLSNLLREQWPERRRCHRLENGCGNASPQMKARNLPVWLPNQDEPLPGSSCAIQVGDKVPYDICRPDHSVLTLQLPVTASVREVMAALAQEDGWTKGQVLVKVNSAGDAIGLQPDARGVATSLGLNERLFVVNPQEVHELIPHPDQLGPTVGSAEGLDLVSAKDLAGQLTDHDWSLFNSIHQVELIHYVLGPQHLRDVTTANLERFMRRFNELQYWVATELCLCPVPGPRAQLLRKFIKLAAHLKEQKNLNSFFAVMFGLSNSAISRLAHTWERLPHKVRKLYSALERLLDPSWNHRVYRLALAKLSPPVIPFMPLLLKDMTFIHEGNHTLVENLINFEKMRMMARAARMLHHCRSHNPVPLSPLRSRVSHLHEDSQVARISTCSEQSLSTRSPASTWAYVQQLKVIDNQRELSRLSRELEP

[10] = molecular target: Mitogen-activated protein kinase 10 (Mus musculus) (UniProt Q61831); experiment: JNK3 AlphaScreen Assay (AID 530; active means well fitted curve in either direction with a large enough effect, not every such curve was filed as active;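 further: kinase came from lysate of stimulated human HepG2 cells; signal reports phosphorylation of biotinylated GST-cJun 1-79 at Ser73 with 10 µM ATP; on the % scale 0 is the no-effect control and ±100 the full control effect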)
Outline: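 Biotinylated GST-cJun(1-79) served as substrate for JNK3 in HepG2 lysates stimulated with IL-1beta and TNF-alpha. ATP was 10 uM final, pH 7.6. Ser73 phosphorylation was quantified by AlphaScreen (680 nm excitation).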

[11] = NFAT Signaling Pathway (AID 444; active means well fitted curve in either direction with a large enough effect, not every such curve was filed as active;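 further: carbachol stimulus at about its EC50 of 1 µM final; on the % scale 0 is the no-effect control and ±100 the full control effect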); conditions: Jurkat NFAT-bla M1, carbachol, beta-lactamase ratio, 5 h; at 38 µM (top of the series)
Outline: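 Jurkat cells carrying an NFAT-driven β-lactamase reporter and co-transfected muscarinic M1 receptor were treated with compound plus carbachol (1 uM final, an EC50 level) for 5 h at 37 °C. CCF4 loading followed for 1 h at RT; 460/530 nm ratio gave %activity.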

[12] = Stat Signaling Pathway (AID 446; active means well fitted curve in either direction with a large enough effect, not every such curve was filed as active;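 further: ME-180 cervical cancer cells given 40 pM IL-6 alongside compound; SIE-controlled beta-lactamase reporter measured as 460/530 nm FRET emission ratio; on the % scale 0 is the no-effect control and ±100 the full control effect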); conditions: ME-180 (cervical carcinoma) SIE beta-lactamase reporter, IL-6 stimulated, 5 h; at 38 µM (top of the series)
Outline: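 Emission at 460 and 530 nm (excitation 405 nm) reports SIE-controlled beta-lactamase in ME-180 cells. Cells received compound with 40 pM IL-6 for 5 hrs at 37 C; data scaled between 300 pM IL-6 and 125 nM JAK-inhibitor controls.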

[13] = molecular target: 3',5'-cyclic-AMP phosphodiesterase 4B (Homo sapiens) (UniProt Q07343); experiment: qHTS Assay for Inhibitors of PDE-IV (AID 607; active means well fitted activation curve with a large enough effect in the main read-out, with a control signal flat, not every such curve was filed as active; further: % of control where 0% means no effect)
Sequence of 3',5'-cyclic-AMP phosphodiesterase 4B (Homo sapiens) (Q07343 whole entry, looked up): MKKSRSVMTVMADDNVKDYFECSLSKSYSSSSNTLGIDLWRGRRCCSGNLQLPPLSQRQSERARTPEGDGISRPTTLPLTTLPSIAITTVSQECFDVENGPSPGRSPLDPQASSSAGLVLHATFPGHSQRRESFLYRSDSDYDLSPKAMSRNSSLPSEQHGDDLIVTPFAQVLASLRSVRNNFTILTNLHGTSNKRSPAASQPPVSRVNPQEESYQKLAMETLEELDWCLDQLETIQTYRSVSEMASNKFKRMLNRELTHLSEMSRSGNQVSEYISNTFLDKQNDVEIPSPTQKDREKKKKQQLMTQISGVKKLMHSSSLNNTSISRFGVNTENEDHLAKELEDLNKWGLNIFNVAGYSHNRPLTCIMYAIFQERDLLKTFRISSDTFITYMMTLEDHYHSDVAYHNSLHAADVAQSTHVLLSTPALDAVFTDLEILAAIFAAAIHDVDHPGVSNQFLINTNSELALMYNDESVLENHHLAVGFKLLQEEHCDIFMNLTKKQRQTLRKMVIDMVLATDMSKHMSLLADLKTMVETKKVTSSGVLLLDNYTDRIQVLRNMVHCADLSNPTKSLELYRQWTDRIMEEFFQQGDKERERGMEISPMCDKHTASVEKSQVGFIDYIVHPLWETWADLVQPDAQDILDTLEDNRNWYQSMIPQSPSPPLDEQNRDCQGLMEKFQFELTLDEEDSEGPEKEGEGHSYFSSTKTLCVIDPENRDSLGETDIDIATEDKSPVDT
Outline: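 The readout is membrane depolarisation from a cAMP-sensing CNG channel, detected with a potential dye at ex 535/em 590. Cells were HEK293-derived (endogenous PDE-IV) at 1000 cells/well, titrated up to 22.9 uM final.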

[14] = molecular target: Guanine nucleotide-binding protein G(i) subunit alpha-1 (Homo sapiens) (UniProt P63096); experiment: qHTS Assay for Inhibitors of RGS12 GoLoco Motif Activity (Green Fluorophore) (AID 879);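 further: 0% = labeled peptide with Gαi1 and full inhibition = labeled peptide alone without protein; negative values mean loss of peptide binding seen as reduced polarization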
Sequence of Guanine nucleotide-binding protein G(i) subunit alpha-1 (Homo sapiens) (P63096 whole entry, looked up): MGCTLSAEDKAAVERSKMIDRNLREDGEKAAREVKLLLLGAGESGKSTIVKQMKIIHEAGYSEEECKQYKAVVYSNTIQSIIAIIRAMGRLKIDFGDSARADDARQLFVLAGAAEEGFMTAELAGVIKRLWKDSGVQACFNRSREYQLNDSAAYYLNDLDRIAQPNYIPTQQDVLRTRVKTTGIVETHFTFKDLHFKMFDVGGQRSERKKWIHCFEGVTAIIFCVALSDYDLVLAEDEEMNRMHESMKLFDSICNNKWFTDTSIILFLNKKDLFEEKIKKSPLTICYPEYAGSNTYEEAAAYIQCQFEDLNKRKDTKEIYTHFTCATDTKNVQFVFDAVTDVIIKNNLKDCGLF
Outline: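 A drop in FITC polarization marked displacement of the FITC-tagged RGS12 GoLoco peptide (10 nM) from Gαi1 (50 nM). Compounds were incubated 10 min at room temperature in Tris pH 7.5 buffer containing 150 mM NaCl, 0.1 mM GDP and 0.05% NP40; unlabeled peptide titration served as control.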

[15] = molecular target: alpha-glucosidase (Oryza sativa, rice) (UniProt Q653V4); experiment: Counterscreen for Glucocerebrosidase Inhibitors: qHTS Assay for Rice alpha-Glucosidase at pH 5.0 (AID 997);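 further: 0% = full activity with enzyme and -100% = basal without enzyme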
Outline: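 Endpoint fluorogenic assay at pH 5.0: compounds (0.7 nM to 77 uM) titrated against 4 nM rice enzyme and 400 uM 4-MU-alpha-glucoside for 20 min at room temperature; NaOH/glycine stop, read ex 365/em 440 nm, Hill-fitted AC50.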

[16] = molecular target: Cytochrome P450 2D6 (Homo sapiens) (UniProt P10635); experiment: qHTS Assay for Inhibitors and Substrates of Cytochrome P450 2D6 (AID 891); further: potency means the concentration at half of the fitted maximal effect; nearly all actives have a fitted effect of over 60% in size
Outline: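 Luminescent read-out of luciferin formed by 5 nM human CYP2D6 demethylating 30 uM Luciferin-ME EGE (Km level) over 60 min at room temperature after NADPH regeneration addition. Data normalized to full inhibition by 1.43 uM quinidine.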

[17] = molecular target: Cytochrome P450 3A4 (Homo sapiens) (UniProt P08684); experiment: qHTS Assay for Inhibitors and Substrates of Cytochrome P450 3A4 (AID 884); further: potency means the concentration at half of the fitted maximal effect; nearly all actives have a fitted effect of over 50% in size
Outline: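 Luminescent readout of luciferin produced by CYP3A4 (20 nM) dealkylation of Luciferin-PPXE, 25 uM (its KM). NADPH-driven reaction ran 60 min at RT after 10 min compound preincubation; data scaled to 57 uM ketoconazole as 100% inhibition.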

Cc1sc(N)c(C(=O)c2cccc(C(F)(F)F)c2)c1C
inactive: Potency [2] > 46 µM | Potency [3] > 46 µM | Potency [4] | Potency [6] | Potency [7] | Potency [8] | outcome [9]
active: Potency [1] 15.8 µM | Potency [5] 50.1 µM

Cc1ccc(NC2=CC(=O)c3sc(C)nc3C2=O)cc1
inactive: Potency [7] | Potency [8]

CC(C)[C@H](CO)Nc1nc(Nc2cc(N)cc(Cl)c2)c2ncn(C(C)C)c2n1
active: Potency [1] 0.501 µM
inactive: Potency [2] > 46 µM | Potency [3] > 46 µM | Potency [10] | Potency [6] | Potency [7] | Potency [8] | outcome [9]

C[N+](C)(C)CCC(=O)c1cccc2ccccc12
active: Potency [1] 7.94 µM | activity change, negative = inhibition [11] 13.8% | activity, negative = inhibition [12] -81.5%
inactive: Potency [2] > 46 µM | Potency [3] > 46 µM | Potency [10] | Potency [13] | outcome [14] | Potency [4] | outcome [15] | Potency [7] | Potency [8]

COCCNC(=O)COc1ccc(OCCNC[C@@H](O)COc2ccccc2)cc1
active: Potency [16] 5.01 µM
inactive: Potency [1] | Potency [2] > 46 µM | Potency [3] > 46 µM | Potency [10] | Potency [13] | Potency [4] | Potency [5] | Potency [6] | Potency [7] | Potency [8]

c1ccc2sc(N3CCN(Cc4ccc5c(c4)OCO5)CC3)nc2c1
active: Potency [1] 1 µM | Potency [17] 0.631 µM
inactive: Potency [2] > 46 µM | Potency [3] > 46 µM | Potency [10] | Potency [4] | Potency [5] | Potency [7] | Potency [8]

CC1(C)C(=O)NC2=C1C(=O)C(=O)c1ccccc12
inactive: Potency [2] > 46 µM | Potency [3] > 46 µM | Potency [13] | Potency [4] | Potency [7] | Potency [8]
active: Potency [1] 3.16 µM | Potency [16] 2.51 µM | Potency [5] 0.891 µM

CCCCCCc1c(C[C@H](N)C(=O)O)o[nH]c1=O
inactive: Potency [2] > 46 µM | Potency [3] > 46 µM | Potency [10] | Potency [13] | Potency [5] | Potency [7] | Potency [8]
active: Potency [1] 31.6 µM

COC(=O)Nc1ccc2[nH]cc(CCNC(C)=O)c2c1
active: Potency [1] 0.316 µM
inactive: Potency [2] > 46 µM | Potency [3] > 46 µM | Potency [10] | Potency [13] | Potency [5] | Potency [6] | Potency [7] | Potency [8]
